The record followed here is PubChem BioAssay AID2669 (National Center for Advancing Translational Sciences (NCATS), 2010).

Where “and” joins values, the source holds several entries; their conditions need not be identical. Identical values can stand only once. Results filed as inconclusive are left out. Unmarked numbers belong to inactive results. Calls of active or inactive are those of the source. Calls follow the shape of the dose curve; as a rule, active = well fitted inhibition curve with a large enough effect; inconclusive = small, poorly fitted or top-dose-only effect, or effect the other way; inactive = flat fitted curve, though single readings scatter.

The nature of this assay: qHTS Assay Multiplex Screening to Identify Dual Action Probes in a Cell Model of Huntington: Cytoprotection (Protease relase). The conditions noted are these: PC12 HttQ103 cells, Cytotox-Glo protease release, 40 h; series mostly up to 46.1 µM; activity change, negative = inhibition: at the top concentration. An excerpt:
NIH Chemical Genomics Center [NCGC]
NIH Molecular Libraries Probe Production centers Network [MLPCN]
Assay Submitter (PI): Wei Zheng
Huntington's disease is a neurodegenerative disorder caused by a trinucleotide repeat expansion in Exon 1 of the Huntingtin gene. The CAG trinucleotide encodes glutamine and polyglutamine expansions cause cell death in selective areas of the brain. Huntington polyglutamine repeats have the tendency to form aggregates which are observable in later stages of the disease. The exact nature of the aggregates, whether toxic, protective, or insignificant, is unclear.
A stable PC12 cell line containing a gene fusion of Exon 1 of the Huntingtin gene linked to GFP under the control of the inducible ecdysone promoter were used as the cell-based model of Huntington Disease for high throughput screening. Exon 1 of the Huntingtin gene contained an expansion of 103 polyglutamines (Q103) which, when expressed, caused cell death and distinct, bright GFP aggregates. The amount of cell death and the size and intensity of GFP aggregates increased over time and induction level. In the primary screen, cell death were quantified with a measurement of ATP content in the cells. A maximal 40-50% of cell death was observed when the Huntington gene was induced in this cell line.
We optimized this assay in a homogeneous 1536 well format. A quantitative high throughput screen (qHTS) was conducted on the PC12 cells which were induced to express the toxic fusion construct. Small molecules which prevented cell death were considered hits, and were further studied. The present assay is an alternate assay for cytoprotection using Promega's Cytotox-Glo reagent.
PC12 cells stably containing a construct with an ecdysone inducible promoter expressing GFP fused to the exon 1 of HTTQ103 (Huntington protein which containing a 103 ployglutamine expansion) were used.
NCGC Assay Protocol Summary:
Sequence, Parameter, Description
1, Reagent, 5 uL 1500 cells/well 1536 TC treated White clear bottom plate
2, Compound, 23 nL Tebufenozide inducer (100 nM final) to all columns
3, Compound, 23 nL 40 uM to 0.5 nM Libraries
5, Reagent, 2 ul Promega's Cytotox-Glo assay reagent
6, Detector, 4 sec integration with a Viewlux Luminescent
Media consisted of phenol red free DMEM + 5% equine serum (Hyclone # SH30072.03 ), 5% supplemented Bovine Calf Serum (Hyclone # SH30074.03 ), 1x pen/strep, no G418
In general terms: qHTS replaces the single test concentration by a dilution series.
`O=C(Nc1ccccc1)C1=C(O)CC(c2ccco2)CC1=Nc1ccccc1` (stereo not given): the “activity change, negative = inhibition” value is -8.66%.
Regarding `CCOC(=O)c1noc(C)c1C(=O)Nc1cccc(F)c1`, the Potency was 7.08 µM (active).
Same read-out and setting: the figure for `COc1ccc2cc3cc(C(=O)N4CCN(c5ccccc5)CC4)oc3nc2c1` is 2.24 µM (active); for `COc1ccc(C2=Nc3cc(C)ccc3OC2)cc1` it is 11.2 µM (active).
For the molecule `Cc1ccccc1N=C(N)Nc1ccccc1C`, the “activity change, negative = inhibition” value is 0.765%.
As for `O=C(Nc1cccnc1)Nc1ccccc1Cl`, the Potency is 3.16 µM (active).
On to `NC(=O)c1sc2nccc(Nc3ccccc3)c2c1N`, for which the “activity change, negative = inhibition” value was -13.6%.
Turning to `Cc1cc(C)n(S(=O)(=O)/C=C/c2ccccc2)n1`, the “activity change, negative = inhibition” value was -19.1%.
With `CCCCCCCCNc1ncnc2ccccc12`, the “activity change, negative = inhibition” value was 27%.
As for `Cn1nnnc1Sc1ncnc2scc(-c3ccsc3)c12`, the Potency is 7.94 µM (active).
Still for that read-out and setting: to `N#CCSc1nc2ccc(N3CCCCC3)cc2c(=O)n1Cc1ccccc1` belongs 22.4 µM (active); to `Cn1nnnc1Sc1ncnc2scc(-c3cc4ccccc4o3)c12`, 7.08 µM (active).
For `C=C1CCC2[C@](C)(CO)[C@H](O)CC[C@@]2(C)[C@@H]1C/C=C1/C(=O)OC[C@H]1O` (stereo not given in full), the “activity change, negative = inhibition” value is 3.85%.
Regarding `Fc1cccc(Cl)c1Cn1nnc2c(-n3ccnc3)ncnc21`, the “activity change, negative = inhibition” value was -13.5%.
On to `Cn1nnnc1Sc1ncnc2scc(-c3cccc([N+](=O)[O-])c3)c12`, for which the Potency was 12.6 µM (active).
Regarding `C[C@]12CC[C@@H]3c4ccc(OC(=O)c5ccccc5)cc4CC[C@H]3[C@@H]1CC[C@@H]2O`, the “activity change, negative = inhibition” value was 9.1%.
As to `CN1C(=O)CC(Sc2ncccc2C(=O)O)C1=O` (stereo not given), the “activity change, negative = inhibition” value was 4.06%.
For the molecule `CN1C(=O)NC(NC(=O)c2cccs2)(C(F)(F)F)C1=O` (stereo not given), the “activity change, negative = inhibition” value is -6.9%.
As for `CCN(CC)CCNc1ccc(CO)c2sc3ccccc3c(=O)c12`, the Potency is 10 µM (active).
Same read-out and setting: the figure for `Cn1nnnc1Sc1ncnc2scc(-c3cnc(N)nc3)c12` is 11.2 µM (active); for `O=[N+]([O-])c1ccc(O)c2ncccc12` it is 22.4 µM (active).
As to `O=C(O)/C=C/C(O)c1ccc(Cl)cc1` (stereo not given), the “activity change, negative = inhibition” value was 7.37%.
Regarding `Cn1nnnc1Sc1ncnc2scc(-c3ccccc3C(F)(F)F)c12`, the Potency was 20 µM (active).
Turning to `CCOC(=O)N1CCN(C(=O)CSCC(=O)Nc2nc(-c3ccc(-c4ccccc4)cc3)cs2)CC1`, the Potency is 3.16 µM (active).
Regarding `Cn1nnnc1Sc1ncnc2scc(-c3ccccc3F)c12`, the Potency was 12.6 µM (active).
Consider `O=C(Nc1ccc(Cl)cc1C(F)(F)F)C(Sc1cccc[n+]1[O-])c1ccccc1` (stereo not given), for which the “activity change, negative = inhibition” value is 5.2%.
Still for that read-out and setting: the figure for `CCN(Cc1ccncc1)C(=O)c1cc(Br)cc(Br)c1O` is -3.22%.
On to `Cn1nnnc1Sc1ncnc2scc(-c3ccc(C(=O)OC(C)(C)C)cc3)c12`, for which the Potency was 14.1 µM (active).
Still for that read-out and setting: the figure for `Cc1ccc(S(=O)(=O)CCc2nc3ccccc3n2CCC#N)cc1` is 25.1 µM (active); for `C=C(C)C(=O)OCCCCCCOc1ccc(C(=O)O)cc1` it is 2.24 µM (active).
Regarding `Cc1cc(NC(=O)CCS(=O)(=O)c2nc(-c3ccccc3)cc(C(F)(F)F)n2)no1`, the “activity change, negative = inhibition” value was 8.8%.
Same read-out and setting: the figure for `COc1cc(Cc2cnc(N)nc2N)cc(OC)c1OC` is 15.3%.
Consider `O=Nc1c(-c2c(O)[nH]c3ccccc23)[nH]c2ccccc12`, for which the Potency was 631 nM (active) and 1.41 µM (active).
With `COc1cc(NC(=O)COC(=O)[C@@H]2CCCN2S(=O)(=O)c2ccc(Cl)cc2)cc(OC)c1OC`, the “activity change, negative = inhibition” value is 11.8%.
Regarding `Cn1nnnc1Sc1ncnc2scc(-c3ccc(Br)cc3)c12`, the Potency is 7.08 µM (active).
For the molecule `COc1ccc(CNC(=O)CN(C(=O)CCC(=O)Nc2ccccn2)c2ccccc2OC)cc1`, the “activity change, negative = inhibition” value was -2.31%.
`Cn1nnnc1Sc1ncnc2scc(-c3cccc(S(C)(=O)=O)c3)c12`: the Potency is 7.08 µM (active).
In the case of `CC(=O)Oc1cccc(C(=O)O)c1OC(C)=O`, the “activity change, negative = inhibition” value was 7.72%.
As for `Cn1nnnc1Sc1ncnc2scc(Br)c12`, the Potency is 7.94 µM (active).
The same measure, in the same setting: to `O=C(c1ccccc1)c1ccc2n1CCC2C(=O)O` (stereo not given) belongs 3.98 µM (active).
